# Screening data as filed in PubChem BioAssay.
# Cl transport mod: KCC2 cotransporter modulators, thallium flux, primary screen, cell-based, HEK293 KCC2, FluoZin-2 fluorescence, MLSMR. Solute carrier family 12 member 5 (Homo sapiens), Q9H2X9. KCC2 cells, thallium flux FluoZin-2 fluorescence. B-score of Tl+ flux slope (higher = more flux/activation; lower = inhibition) at 10 µM. 190,000 compounds, 2.2% hits. AID 1456, 2008;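 active = thallium flux slope and its plate-corrected score both differing from the plate sample mean at a set confidence after two filtering rounds, in either direction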;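 note: slope of fluorescence scaled to starting intensity during 10 to 20 s after thallium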
# HSV replic up: enhancers of HSV replication in host cells, fold increase, host cell viability; 220,000 compounds, 0.005% hits; HSV replication augmentation in cells; AID 1956, 2009; maximum fold increase; in the data active = maximum fold increase above about 1.5; inconclusive = no clear call, values can overlap the other calls; tested in PC3 cells
# Arbovirus inh: antivirals against arbovirus infection, primary screen, cell-based, full library, 10K replicate subset; arbovirus infection cell-based antiviral screen; inhibition, % at 10 µM; 200,000 compounds, 0.37% hits; in the data active = inhibition above about 30%
# ROMK mod: ROMK potassium channel modulators, primary screen, cell-based, thallium flux, MLSMR library; ATP-sensitive inward rectifier potassium channel 1 (Homo sapiens), P48048; Tet-inducible ROMK, thallium flux fluorescence; actives lie on both sides; B-score at 10 µM; 130,000 compounds, 2% hits; AID 1918, 2009;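 active = signal ratio slope over the read window, or its plate-corrected B-score, at least 3 SD from the plate mean, either direction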;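 note: B-score of the F/F0 ratio slope over 7 to 12 s after thallium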
# Target sequence (P48048 whole entry, looked up): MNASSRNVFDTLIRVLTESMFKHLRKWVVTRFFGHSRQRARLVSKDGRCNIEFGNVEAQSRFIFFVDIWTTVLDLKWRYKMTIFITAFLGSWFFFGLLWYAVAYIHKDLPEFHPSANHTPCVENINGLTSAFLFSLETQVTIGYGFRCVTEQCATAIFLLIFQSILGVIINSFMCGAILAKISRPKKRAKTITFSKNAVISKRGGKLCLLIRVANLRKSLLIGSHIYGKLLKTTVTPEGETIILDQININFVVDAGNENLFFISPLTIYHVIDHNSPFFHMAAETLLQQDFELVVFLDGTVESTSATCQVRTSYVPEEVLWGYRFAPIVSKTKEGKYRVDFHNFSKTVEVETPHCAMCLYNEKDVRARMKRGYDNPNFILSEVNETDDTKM
# Measles CPE: compounds protecting cells from measles virus cytopathic effect, primary screen, measles RdRp inhibitor project, single point, MLSMR library, absorbance. Measles virus-infected cells, CPE protection. protection (pct of control), % at 4 µM. 140,000 compounds, 1.5% hits; in the data active = protection mostly above about 24%, no sharp cut-off; inactive = mostly below about 26%
# ROMK hit retest: ROMK channel modulator hit retest, confirmation, cell-based, thallium flux, duplicate, resupplied hits | AID 1917, 2009 | 3,000 compounds, 54% hits | shares compounds with ROMK mod | normalized thallium flux (F/F0 slope) at 10 µM | fluorescence ratio; active compounds read low;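 active = Flux at 10 µM at least 3 SD below or above vehicle control mean in one or both replicates; inconclusive = no clear call, values can overlap the other calls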
# Numbers stand for hits; n = inactive; u = inconclusive; x = no result shown. Sampled rows, rich in hits. Any-hit rate of the full collection: about 4%.
SMILES,Cl transport mod,HSV replic up,Arbovirus inh,ROMK mod,Measles CPE,ROMK hit retest
O=C(c1ccco1)N1CCN(S(=O)(=O)Cc2ccccc2Cl)CC1,n,n,n,n,x,x
CCN(CC)CC#CCC(O)(c1ccccc1)C1CCCCC1 (stereo unspecified),n,n,n,n,x,x
O=c1c2ccccc2c(-c2ccccc2)nn1Cc1c(Cl)cccc1Cl,x,n,n,x,n,x
CCN(CC)S(=O)(=O)c1cc(C)ccc1NC(=S)Nc1cccnc1,n,n,n,n,x,x
CC(C)N1CCC(N2CCN(Cc3ccc(-c4ccccc4Cl)o3)CC2CCO)CC1 (stereo unspecified),n,n,n,x,x,x
CCOc1cc(N2CCOCC2)c(OCC)cc1NC(=O)c1cc(-c2ccco2)nc2ccccc12,n,n,n,x,n,0.066
CC(C)CCN(C)C1CCN(S(=O)(=O)c2cccc(C(F)(F)F)c2)CC1,n,x,n,-2.9,n,n
O=C1N=c2ccccc2=C1c1[nH]c(=S)[nH]c1O,n,n,n,x,n,x
C/C(=N\NC(=O)CCc1ccccc1)C1C(=O)c2ccccc2C1=O,n,n,n,n,x,x
CCCCCCCCC[n+]1cccc2c3ccccc3ccc21,x,n,n,-5.7,29,0.042
COCCCn1c(C)nc2c(c1=O)c1nc3ccccc3nc1n2CCc1ccccc1,x,n,n,-4,n,0.05
CN1CCN(Cc2c(O)ccc3cc(-c4ccccn4)c(=O)oc23)CC1,n,n,n,-3.3,x,0.059
CCOC(=O)C(CC)Sc1nnc(COc2ccc(C)cc2)n1-c1ccccc1 (stereo unspecified),n,n,n,-4.5,28,0.066
NS(=O)(=O)c1ccc(CNC(=O)/C=C/c2c(F)cccc2Cl)cc1,n,n,n,n,x,x
Cc1cc(C)nc(N/N=C/c2sccc2C)n1,n,n,n,-18.9,x,n
O=C(NCC1CCCO1)C1CCCN1C(=O)Nc1ccc(Cl)cc1 (stereo unspecified),n,n,n,n,x,x
CC(=O)Nc1ccc(C=C(C(C)=O)C(C)=O)cc1,n,n,x,x,x,x
O=C(CN1CCN(Cc2ccccc2)CC1)Nc1ccccc1-c1ccccc1,n,n,n,-3.7,x,u
CC(c1ccco1)N(C(=O)CSc1ccc(Br)cc1)c1ccccn1 (stereo unspecified),n,n,n,-4.1,n,0.0585
Cc1ccc(C(=O)Oc2ccc3c(c2)ncn3C)cc1,x,n,n,n,n,x
O=C(COc1ccc(Oc2ccccc2)cc1)NCc1cn2ccccc2n1,n,n,n,2.9,x,n
COc1ccccc1Nc1nnc(C)c(=O)[nH]1,x,n,n,3,n,n
Cc1cc(NC(=O)CSc2nc3ccccc3c(=O)n2Cc2ccccc2)no1,x,n,n,n,n,x
CC(=C/c1ccccc1)/C=N/n1c(-c2ccco2)n[nH]c1=S,x,n,n,x,n,x
O=C(Nc1cccc(F)c1)c1ccc(Cn2cc([N+](=O)[O-])cn2)o1,n,n,n,x,x,x
SMILES,Cl transport mod,HSV replic up,Arbovirus inh,ROMK mod,Measles CPE,ROMK hit retest
COc1ccc(N2CCN(c3c(S(=O)(=O)c4ccccc4)cnc4ccc(OC)cc34)CC2)cc1,n,n,n,x,23,u
C=CS(=O)(=O)c1ccc(Oc2ccc(S(=O)(=O)C=C)cc2)cc1,n,n,n,-5.8,n,0.041
COc1ccccc1Oc1ccc(S(=O)(=O)NCc2ccccn2)cc1,x,n,n,-2.7,n,n
COc1ccc(OC)c(NC(=O)C(=O)NCCC2=CCCCC2)c1,n,n,n,n,n,x
COC(=O)c1cccnc1NC(=S)NNC(=O)c1ccccc1,n,n,n,2.21,n,n
COc1ccc(NC(=O)C(CC(C)C)NC(=O)C2CCC(C)CC2)c(OC)c1 (stereo unspecified),n,n,n,n,x,x
Cc1ccccc1NC(=S)N(CCCN1CCC(C)CC1)Cc1ccco1,n,n,n,-2.5,n,0.066
